# Experimental data reported in PubChem BioAssay (NCI).
# The panel holds about 83,000 compounds, 20% with a hit somewhere; the sample as a whole holds those more often.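 For each line, cells grew in 96-well plates with the test compound present at a single concentration for 48 hours.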 A number with no mark means an inactive call. The source made the active and inactive calls.
# Tested on: NCI-H460 lung
# Assay: NCI-60 one-dose screen, 48 h (100 = growth as untreated, 0 = no growth, -100 = all killed)
# Details: 10 µM unless noted
# Procedure: Growth inhibition of the NCI-H460 human Non-Small Cell Lung tumor cell line is measured as a screen for anti-cancer activity. Cells are grown in 96 well plates and exposed to the test compound for 48 hours. Compounds are tested at a single concentration, which is 10^-5 M for most compounds. The reported endpoint is percent growth (GI% or GIPRCNT), where numbers from 0 - 100% represent growth inhibition, and numbers from -100% - 0 represent cell death. For example, a value of 40 represents 60% growth inhibition. A value of 0 means no net growth occurred over the course of the experiment. A value of -40 indicates 40% of cells at the beginning of the experiment died by the end of the experiment. A value of -100 means all cells are dead at the end of the experiment.
# NCI-60 Human Tumor Cell Lines Screen was performed using the standard one-dose NCI protocol, which is described in more detail at https://dtp.cancer.gov/discovery_development/nci-60/default.htm.
# Compounds with GIPRCNT values below 10 were considered active. Activity score was based on GIPRCNT using the following formula: […]
# Score is 0 for GIPRCNT values of 100 or above, 50 for GIPRCNT values of 0, and 100 for GIPRCNT values of -100.
row,SMILES,growth
1,N#Cc1c(NC(=O)c2ccccc2)sc2c1CCC(=O)C2,16.3%
2,O=[N+]([O-])c1ccc(S(=O)(=O)N2CCN(C3=NS(=O)(=O)c4ccccc4N3c3ccccc3)CC2)cc1,115%
3,CC1=C(Nc2ccc(N3CCN(C)CC3)cc2)C(=O)c2cncnc2C1=O,25.2%
4,O=Nc1c(-c2c(O)[nH]c3ncccc23)[nH]c2ccccc12,52.2%
5,COP(=O)(OC)C(C)(C)CC(=O)CC(C#N)(C#N)C(C#N)C#N,112%
6,N#Cc1nc(-c2ccccc2)oc1S(=O)(=O)N1CCOCC1,109%
7,COc1ccc(C2=Nc3c/c(=C\c4c(O)[nH]c5ccc(Cl)cc45)ccc3=N2)cc1,43.5%
8,N=C(N)c1ccc(-c2ccc(-c3ccc(Cl)cc3)s2)nc1,-90.2% (active)
9,CC(C)CCC[C@@H](C)[C@H]1CC[C@H]2[C@@H]3CC=C4C[C@@H](C(C(=O)O)C(=O)O)CC[C@]4(C)[C@H]3CC[C@]12C,-71.5% (active)
10,O=C1N(Cc2ccccc2Cl)c2ccccc2C12NN=C(c1cccc(Cl)c1)S2 (stereo not given),-50.7% (active)
11,Oc1c(Cl)cc(Cl)cc1/C=N/Nc1nnc(N/N=C/c2cc(Cl)cc(Cl)c2O)c2ccccc12,0.0293% (active)
12,CC1=Nc2cnc(Nc3ccc(OCCN4CCCC4)cc3)nc2Nc2ccccc21,64.2%
13,COc1cc(CNC(=O)/C=C/C=C/c2ccc3c(c2)OCO3)ccc1OCc1cn(-c2ccc(C)c(C)c2)nn1,85%
14,CCOc1nc(-c2ccccc2)cc2c(O)c(C(=O)NN)[nH]c(=O)c12,86.1%
15,O=C(Nc1cccc([N+](=O)[O-])c1)c1cc2ccccc2cc1O,3.41% (active)
16,CN(C)c1ccc(Nc2cc(-c3cccc(OC(F)(F)F)c3)nc3ccc(N4CCCC4)cc23)cc1,-70.9% (active)
17,O=C(Nc1cccnc1Nc1ccc(F)cc1)c1cn(Cc2cccc(Oc3ccccc3)c2)nn1,80.4%
18,CO[C@H]1/C=C(/C)CCC[C@H](C)[C@H](O)[C@@H](C)C(=O)C(C)(C)[C@@H](O)CC(=O)O[C@@H]1/C(C)=C/c1csc(C)n1,6.16% (active)
19,N#CC1C=CN(CC(N)=O)c2ccc3cccnc3c21 (stereo not given),103%
20,COc1cccc(/C=C/C(=O)c2cc3c(N)c(C(=O)Nc4ccccc4)sc3nc2C)c1,-22.5% (active)

row,SMILES,growth
1,O=C(O)c1ccc(-n2cc(/C=N/Nc3ccc(F)cc3)c(-c3cc4ccccc4oc3=O)n2)cc1,96.5%
2,COc1cc(OC)cc(C2=C3CC[C@@H]4[C@H](CC[C@]5(C)C(=O)CC[C@@H]45)C3=CC3C(O)c4cccnc4N4C(=O)COC234)c1 (stereo not given in full),103%
3,O=C(O)CCCN1C(=O)/C(=C/C(Cl)=C/c2ccccc2)SC1=S,57.4%
4,N#CCSc1nnc2n(Cc3ccccc3)c(=O)c3c4c(sc3n12)CCCC4,108%
5,O=C(/C=C/c1ccc(Cl)cc1)c1cccc(Nc2nc(Nc3ccccc3)nc(Nc3ccccc3)n2)c1,103%
6,CCn1c(=S)[nH]c2c(=O)n(C)c(=O)n(C)c21,123%
7,CCCCCCCCCCCCCCCCCCOc1ccccc1CC(=O)NCC[N+]1(C)CCCC1,34.8%
8,CN(CCOc1ccc(C#N)cc1)CCOc1ccc(C#N)cc1,120%
9,CN(C)CCCn1c2c(c3ncccc3c1=O)C(=O)c1ccccc1-2,11.6%
10,CCN(CC)CCOc1ccc(-c2c(-c3ccccc3)c(=O)oc3ccccc23)cc1,95.8%
11,O=C(NCc1ccccc1)Nc1ccccc1CNc1nc(Nc2ccc(OCCN3CCCC3)cc2)ncc1Cl,39.4%
12,COc1ccc(CC(C#N)c2cc3ccccc3[nH]2)cc1 (stereo not given),97.2%
13,CCSc1nc(NC)c2cc(-c3ccc(C(F)(F)F)cc3)ccc2n1,103%
14,Cc1ccccc1Cn1cnc2ccc(-c3cc(NC(=O)c4ccc(NC5CCN(C)CC5)cc4)n[nH]3)cc21,91.9%
15,Cn1c(=O)c2c(nc(NC3=NS(=O)(=O)c4ccccc43)n2CC(=O)N2CCc3ccccc32)n(C)c1=O,100%
16,O=C(c1ccc(Cl)cc1)N1CCN(c2ccnc3cc(Cl)ccc23)CC1,96.2%
17,CNC(=O)c1cc(Oc2ccc3nc(NC(C)=O)sc3c2)ccn1,104%
18,COCCNC(=O)c1ccc(-c2nc3ccc4[nH]ncc4c3c3c2CCCC3)cc1,27.1%
19,CCC(C)N(c1ccc(Cl)cc1)c1nc(-c2ccc(Br)cc2)cs1 (stereo not given),98%
20,COC(=O)CCC(=O)C(=O)OC,7.63% [10 mM] (active)
